This excerpt belongs to a sample that is enriched for hits.
FBPA Giardia inh = Giardia lamblia aldolase inhibition | A8B2U2 | purified Giardia FBPA | Potency, µM (top dose mostly 59.6 µM), inactives show at the top dose activity, negative = inhibition, usual class: inhibitors | 290,000 tested, 0.71% active; further: potency means the concentration at half of the fitted maximal effect; on the % scale 0 is the no-effect control and ±100 the full control effect; nearly all actives have a fitted effect of over 55% in size
Target sequence (A8B2U2 whole entry, looked up): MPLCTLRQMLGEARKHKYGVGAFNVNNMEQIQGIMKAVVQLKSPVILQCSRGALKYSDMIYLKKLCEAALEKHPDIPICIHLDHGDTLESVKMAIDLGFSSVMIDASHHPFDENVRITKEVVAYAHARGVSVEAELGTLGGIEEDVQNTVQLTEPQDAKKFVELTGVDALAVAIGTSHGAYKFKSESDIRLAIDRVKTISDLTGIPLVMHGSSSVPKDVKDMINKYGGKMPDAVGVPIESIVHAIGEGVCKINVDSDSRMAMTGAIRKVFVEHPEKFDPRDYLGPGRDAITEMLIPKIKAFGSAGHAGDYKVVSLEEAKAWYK
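40 nM FBPA preincubated 10 min at RT with compound (up to 57.5 uM final), then substrate plus GAPDH/TPI/NAD/arsenate coupling and diaphorase/resazurin added. Fluorescence read after 20 min at RT, 525/598 nm.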
CHX counter = affects cycloheximide protein synthesis inhibition readout, counter-screen; cell reporter, cycloheximide protein synthesis inhibition counterscreen; max response, %; 300,000 tested, 12% active; AID 2314; in the data active means max response mostly above about 13%, no sharp cut-off; inactive means mostly below about 14%; further: read at 38.3 µM for the half of the compounds with a filed dose; 0% is about no effect
LmPK inhibitor = LmPK (Leishmania mexicana) enzyme inhibition; 290,000 tested, 0.37% active; Q27686; purified LmPK, Kinase-Glo ATP luminescence, 1 h; AID 1721; Potency, µM (series often up to 57.5 µM), for the others: at the highest dose activity change, negative = inhibition, hits mostly inhibitors; further: potency means the concentration at half of the fitted maximal effect; on the % scale 0 is the no-effect control and ±100 the full control effect
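qHTS format; LmPK 0.1 nM; substrates PEP 0.5 mM and ADP 0.1 mM. One-hour room-temperature incubation, then coupled luciferase luminescence; 0.5 nM enzyme wells mark activation.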
RE007 growth inh = less growth of the S. pombe RE007 Vpr strain; 360,000 tested, 0.21% active; Potency, µM (highest dose often 92.2 µM), without a hit: at the highest dose activity change, negative = less growth, hits mostly inhibitors; S. pombe RE007 Vpr strain, BacTiter-Glo ATP luminescence, 24 h; active means well fitted falling curve with a large enough effect; inconclusive means small, poorly fitted or top-dose-only effect; inactive means no such curve, though single readings can be large or run the other way; further: potency means the concentration at half of the fitted maximal effect; on the % scale 0 is the no-effect control and ±100 the full control effect; nearly all actives have a fitted effect of over 50% in size
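Fission yeast strain RE007, carrying one chromosomally integrated HIV-1 vpr copy, was seeded at OD 0.01 in PMG+AL medium with 23 nL pinned compound. After 24 h at 30 °C and 99% humidity, viability was read by BacTiter-Glo luminescence.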
TbPYK inhibitor = T. brucei pyruvate kinase inhibition | Q57TT1 | TbPYK enzyme, Kinase-Glo Plus ATP luminescence, 45 min | Potency, µM (series often up to 76.8 µM), without a hit: top-dose activity, negative = inhibition, hits mostly inhibitors | 410,000 tested, 0.12% active; further: potency means the concentration at half of the fitted maximal effect; on the % scale 0 is the no-effect control and ±100 the full control effect; nearly all actives have a fitted effect of over 50% in size
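Quantitative HTS: titrated library compounds versus trypanosomal pyruvate kinase in TEA buffer (pH 7.2) containing KCl, MgCl2, BSA and Tween-20. Reactions were initiated with ADP, 130 uM final. Kinase-Glo Plus luminescence was read after 45 min at RT.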
Shiga toxin inh = Shiga toxin inhibition; Vero cells, Shiga toxin protein synthesis inhibition reporter; inhibition, % at 38.7 µM; 290,000 tested, 9.2% active; in the data active means inhibition mostly above about 28%, no sharp cut-off; inactive means mostly below about 43%; further: 0% is about no effect
The depositor's hits bear a star; ? = inconclusive; nt = no result given; [ ] = dose if it differs, or a comment. Unless noted, the call rests on the fitted dose curve; in most records, active means well fitted curve in the direction sought with a large enough effect; inconclusive means small, poorly fitted or top-dose-only effect, or another doubt; inactive means no such curve, though single readings can be large; an effect the other way counts as inactive or inconclusive.

SMILES | FBPA Giardia inh | CHX counter | LmPK inhibitor | RE007 growth inh | TbPYK inhibitor | Shiga toxin inh
O=C(CNC(=O)c1ccco1)OCc1c(F)cccc1Cl | -2% | 20* | -7% | 10% | -1% | 8
CCOc1ccc2oc(C(=O)O)c(C)c2c1 | 5% | 26* | 6% | -29% | 0% | 23
COc1ccc(NC(=O)c2cccc([N+](=O)[O-])c2)cc1 | -18% | 59* | -4% | -11% | -1% | 76*
CC(/C=C/c1ccccc1F)=N\NC(=O)c1ccc(Cl)cc1 | 0% | 14* | 1% | -9% | -24% | 29
Cn1cc(S(=O)(=O)c2ccccc2)c(=O)c2cc(F)c(N3CCN(c4ccccc4)CC3)cc21 | nt | nt | nt | nt | 2% | nt
Cc1cccc(NC(=S)N2CCn3cccc3C2c2cccnc2)c1 (stereo not given) | -1% | 1 | 5% | 4% | -6% | -5
O=C(NCCO)Nc1ccc(Cl)cc1 | 3% | 7 | -1% | 0% | -5% | -7
COc1ccc(/C=C2/CCOC2=O)cc1 | 8% | 18* | -2% | -3% | -8% | -2
CCCc1nnc(NC(=O)Nc2ccc(OC)cc2)s1 | 5% | 24* | 6% | -12% | -1% | 39
CCC(C)(C)NC(=O)c1ccc2c(c1)OCCO2 | 5% | 16* | 0% | 0% | 0% | 45
CCN(CC)S(=O)(=O)c1cc(C(=O)Oc2cccc(-c3cnc4ccccc4n3)c2)ccc1Br | -2% | 61* | 2% | -7% | -6% | 65*
COc1ccc(NC(=O)c2ccccc2NC(=O)C2CCCO2)cc1 (stereo not given) | -14% | 24* | 0% | 10% | 1% | 49*
Cc1ccc(C(=O)Cn2c(NCCO)nc3ccccc32)cc1 | 5% | -1 | 2% | 22% | -8% | 35
Cc1ccc(NC(=O)C2CCCN2S(=O)(=O)c2ccc3c(c2)C(C)(C)C(=O)N3C)cc1 (stereo not given) | nt | nt | nt | nt | -2% | nt
C=CCn1c(-c2csc3ccccc23)n[nH]c1=S | -8% | -2 | 11µM* | 8% | ? | -12
COc1cccc(N2CCN(C(=O)CCc3c(C)nc4c(c3C)c(=O)n(C)c(=O)n4C)CC2)c1 | nt | nt | nt | nt | -6% | nt
O=c1c2ccccc2n(Cc2cccc(F)c2)c(=O)n1Cc1ccccc1Cl | nt | nt | nt | nt | 0% | nt
O=C(Nc1ccccc1C(F)(F)F)N1CCC2(CC1)Oc1ccccc1C(=O)N2Cc1ccccc1F | nt | nt | nt | nt | 2% | nt
CCOc1ccc(C2C=C(c3ccccc3)Nc3nnnn32)cc1 (stereo not given) | -8% | 58* | 0% | 3% | 4% | 131*
CCCN(c1ccc(C(C)C)cc1)S(=O)(=O)c1ccc2c(c1)n(C)c(=O)c(=O)n2C | nt | nt | nt | nt | 2% | nt
CSCC(O)Cn1ncc2ccccc2c1=O (stereo not given) | 4% | 21* | 0% | 15% | 4% | 33
Cc1ccc(CC(=O)Nc2ccc(Cl)cn2)cc1 | 4% | 41* | 4% | -18% | 1% | 70*
CC(C)(C)c1ccc(OCc2ccc(C(=O)N3CCOCC3)o2)cc1 | -16% | 54* | 11% | 10% | -3% | 115*
O=C1/C(=C/c2ccccc2)CCCc2ccccc21 | -1% | 63* | ? | -12% | -6% | 96*
Cc1ccccc1OCc1nc(-c2ccc(NC(=O)c3cccs3)cc2)no1 | 0% | 50* | -18% | -11% | 0% | 154*
SMILES | FBPA Giardia inh | CHX counter | LmPK inhibitor | RE007 growth inh | TbPYK inhibitor | Shiga toxin inh
CCCC(C)NC(=O)c1ccc(-c2ccccc2)cc1 (stereo not given) | 6% | 27* | 4% | nt | nt | 86*
Cc1cc(NC(=O)c2ccc(C)s2)n(-c2nc3ccccc3[nH]2)n1 | ? | 11 | -8% | -4% | 0% | 33*
CC(=O)N(CCN(C)C)c1nc2cc3c(cc2s1)OCCO3 | nt | 31* | -7% | 11% | -6% | 66*
CCC(=O)Nc1ccc(C(=O)NNC(=O)c2cccs2)cc1 | 8% | 0 | -7% | 6% | -14% | 19
Cc1ccsc1/C=N/NC(=O)c1cccnc1 | -8% | 9.9* | -9% | 7% | 0% | 25
Cc1ccccc1-c1nc(SCC(=O)NCc2ccc(F)cc2)c2c(=O)n(C)c(=O)n(C)c2n1 | nt | nt | nt | nt | -3% | nt
COCc1nnc(NC(=O)c2ccco2)s1 | -9% | -1 | 0% | -11% | 1% | 14
CCC(=O)Nc1nnc(S(=O)(=O)N(C)Cc2ccccc2)s1 | nt | nt | nt | nt | 0% | nt
Cc1nn(-c2ccccc2)c(Cl)c1/C=C/C(=O)c1ccccc1 | -1% | 19* | -2% | -26% | 14% | 45
COc1cccc(-c2noc(CCC(=O)NC3CCCC3)n2)c1 | nt | 19 | -1% | -12% | -7% | 5
COc1ccc(-c2coc3cc(O)cc(O)c3c2=O)cc1 | 4% | 50* | -6% | -3%[18.4 µM] | -9% | 93*
O=C(Nc1ccc2c(c1)OCCO2)NC1CCCCC1 | -9% | 44* | -10% | 0% | -18% | 53*
C[C@@H]1Cc2c(Cl)cc(C(=O)N[C@H](Cc3ccccc3)C(=O)O)c(O)c2C(=O)O1 | -5% | -4 | nt | nt | nt | -6
COC/C=C/C1=CC2=CC(=O)C(C)(OC(=O)c3ccc(Cl)nc3)C(=O)C2=CO1 (stereo not given) | -9% | nt | nt | nt | nt | nt
CSc1ccc(Cl)c(C(=O)Nc2ccc(N3CCOCC3)cc2)c1 | 5% | 5 | 1% | 12% | 0% | 18
Cc1ccc(NC(=O)Cc2ccc(F)cc2)cc1 | -3% | 21* | -4% | -2% | 3% | 13
COc1ccc(-c2noc(CN(C)C(=O)c3ccco3)n2)cc1 | 10% | 23 | 0% | 16% | 1% | 35
O=C(Nc1ccc(N2CCN(C(=O)c3ccco3)CC2)cc1)c1ccccc1F | 25% | 22* | 0% | -9% | 0% | 24
O=C(OCC(=O)N1c2ccccc2Sc2ccccc21)C1CC(=O)N(Cc2ccco2)C1 (stereo not given) | -7% | -4 | 5% | 6% | 0% | 10
CN(C)S(=O)(=O)c1cccc(NC(=S)N/N=C/c2ccco2)c1 | 9% | 14* | 4% | 6% | 0% | 25
O=C(Cn1c(=O)oc2cc(Cl)ccc21)Nc1cccc(C(F)(F)F)c1 | nt | nt | nt | nt | 5% | nt
Brc1ccc(NCc2cccc3ccccc23)nc1 | -10% | 27* | 2% | -5%[3.69 µM] | nt | 31
Cc1ccccc1OCc1nc2c3cnn(-c4cccc(F)c4)c3ncn2n1 | nt | nt | nt | nt | -5% | nt
